Measured values from PubChem BioAssay AID2284193 (EPA ToxCast).
Active and inactive are the calls of the source. The calls were made as follows: active = hit-call score of the fitted dose curve at least 0.9, where 1 is the maximum; inactive = score below 0.9.

biological target: human Tachykinin Receptor NK1 Agonism, TACR1 (gene 6869) (UniProt P25103); experiment: ERF_TW_GPCR_hTACR1: Eurofins (ERF) G Protein-Coupled Receptor (GPCR) Radioligand Binding LeadHunter Assay for human Tachykinin Receptor NK1 Agonism
Experimental: ERF_TW_GPCR_hTACR1 is a biochemical, single-readout assay that uses extracted gene-proteins in a cell-free assay. Measurements were taken 1.5 hour after chemical dosing in a 96-well plate. See NK1 Human Tachykinin GPCR Binding (Agonist Radioligand) Assay, Panlabs.ERF_TW_GPCR_hTACR1 is an assay component calculated from the ERF_TW_GPCR_hTACR1 assay. It is designed to measure radioligand binding using a type of binding reporter as detected by scintillation counting with radiometry technology.Data from the assay component ERF_TW_GPCR_hTACR1 was analyzed at the assay endpoint, ERF_TW_GPCR_hTACR1, in the positive analysis fitting direction relative to DMSO as the negative control and baseline of activity. Using a type of binding reporter, gain-of-signal activity can be used to understand changes in radioligand binding as they relate to gene TACR1. To generalize the intended target to other relatable targets, this assay endpoint is annotated to the gpcr intended target family, where the subfamily is tachykinin.
Human recombinant neurokinin NK1 receptors expressed in CHO cells are used in modified Tris-HCL buffer pH 7.4. A 36 ug aliquot is incubated with 0.8 nM [3H]Substance P for 90 minutes at 4C. Non-specific binding is estimated in the presence of 10 uM L-703,606. Receptors are filtered and washed, the filters are then counted to determine [3H]Substance P specifically bound. […]

Sequence of human Tachykinin Receptor NK1 Agonism, TACR1 (gene 6869) (P25103 whole entry, looked up): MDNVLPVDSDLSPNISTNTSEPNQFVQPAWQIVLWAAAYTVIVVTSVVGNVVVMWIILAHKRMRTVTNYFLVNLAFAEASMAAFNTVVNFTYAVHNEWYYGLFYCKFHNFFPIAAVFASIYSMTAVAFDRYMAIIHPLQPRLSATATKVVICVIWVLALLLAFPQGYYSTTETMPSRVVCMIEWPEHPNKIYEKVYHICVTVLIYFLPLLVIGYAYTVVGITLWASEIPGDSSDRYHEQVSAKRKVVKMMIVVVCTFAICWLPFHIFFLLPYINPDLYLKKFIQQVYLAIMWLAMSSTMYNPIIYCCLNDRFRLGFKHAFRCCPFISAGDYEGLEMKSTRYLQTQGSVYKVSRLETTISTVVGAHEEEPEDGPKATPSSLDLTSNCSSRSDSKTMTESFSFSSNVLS

SMILES | AC50 | outcome
COc1cc(CCC(=O)CC(=O)CCc2ccc(O)c(OC)c2)ccc1O | 5 µM (active) | 
CCCCC[C@H](O)CC(=O)CCc1ccc(O)c(OC)c1 |  | inactive
